This is a sample that favours compounds with a hit; in the whole collection about 5% have one here.
SENP6 block: SENP6 protease inhibitors, primary screen, biochemical, luminescence, uHTS; Recombinant SENP6 catalytic domain, aminoluciferin luminescence; 1.8% of 330,000 active; Sentrin-specific protease 6 (Homo sapiens), Q9GZR1; AID 2599, 2010; inhibition, % at 10 µM;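 active means inhibition above about 50% at the single tested dose, limit read from the data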;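 further: plate controls were DMSO wells with enzyme for no effect and DMSO wells lacking enzyme for full effect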
Target sequence (Q9GZR1 628-1112 limits assumed): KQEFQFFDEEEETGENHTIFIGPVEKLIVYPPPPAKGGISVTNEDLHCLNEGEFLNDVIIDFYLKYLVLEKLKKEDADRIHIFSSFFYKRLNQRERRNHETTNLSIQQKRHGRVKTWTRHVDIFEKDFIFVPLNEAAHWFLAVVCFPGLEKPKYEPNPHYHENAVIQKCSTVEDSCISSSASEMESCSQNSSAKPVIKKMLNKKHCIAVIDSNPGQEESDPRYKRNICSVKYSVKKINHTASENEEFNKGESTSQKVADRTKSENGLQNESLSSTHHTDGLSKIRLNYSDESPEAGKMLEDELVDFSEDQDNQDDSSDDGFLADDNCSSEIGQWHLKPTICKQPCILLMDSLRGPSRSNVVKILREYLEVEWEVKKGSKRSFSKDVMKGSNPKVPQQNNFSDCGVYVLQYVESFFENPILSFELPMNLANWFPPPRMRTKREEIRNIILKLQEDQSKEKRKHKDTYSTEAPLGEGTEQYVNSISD
SENP7 block: SENP7 protease inhibitors, primary screen, biochemical, luminescence, uHTS | Sentrin-specific protease 7 (Homo sapiens), Q9BQF6 | recombinant SENP7, Z-RLRGG-aminoluciferin luminescence, 40 min | inhibition, % at 5 µM | 1.5% of 330,000 active | AID 434973, 2010;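 active means inhibition above about 50% at the single test dose, limit read from the data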;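 further: plate controls were DMSO with enzyme for no effect and no enzyme buffer wells for full effect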
EBI2 block: EBI2 receptor antagonists, beta-arrestin recruitment, primary screen, cell-based, luminescence, 7a,25-OHC stimulation, uHTS. G-protein coupled receptor 183 (Homo sapiens), P32249. 7a,25-OHC stimulated. inhibition, % at 5 µM. 0.81% of 360,000 active. AID 651636, 2012; in the data active means inhibition above about 38%;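 further: enzyme fragment complementation signal reports receptor beta-arrestin coupling in cells; 0% = agonist plus DMSO wells and 100% = wells without agonist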
AHR act: AHR activators, primary screen, cell-based, luminescence, luciferase reporter, human | AHR-responsive luciferase reporter cells | activation, % at 5 µM | 2.5% of 320,000 active; in the data active means activation above about 47%;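 further: 0% = vehicle wells and 100% = reference agonist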
SENP8 block-1: human SENP8 protease inhibitors, primary screen, biochemical, fluorescence, Nedd8 protein substrate, uHTS. recombinant SENP8. inhibition, % at 20 µM. 0.64% of 360,000 active. AID 602440, 2012; in the data active means inhibition mostly above about 40%, no sharp cut-off; inactive means mostly below about 27%
SENP8 block-2: SENP8 protease inhibitors, primary screen, biochemical, luminescence; Sentrin-specific protease 8 (Homo sapiens), Q96LD8; purified SENP8, Z-RLRGG-aminoluciferin cleavage; inhibition, % at 10 µM; 1.2% of 330,000 active; in the data active means inhibition above about 50%
AHR act confirm: AHR activators, confirmation, cell-based, luminescence, luciferase reporter, human | 87% of 2,300 active | shares compounds with AHR act | activation, % at 9 µM | human cells, AHR-responsive luciferase reporter; in the data active means activation above about 49%;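 further: HepG2 hepatoma cells carrying a DRE-driven firefly luciferase reporter; 0% = vehicle wells and 100% = reference agonist wells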
PXR act counter: human PXR activators, counter-screen for AHR activator project, cell-based, luciferase luminescence; activation, % at 11.6 µM; cell-based PXR reporter; shares compounds with AHR act; 88% of 2,300 active; in the data active means activation above about 11%;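 further: human hepatoma DPX-2 cells expressing full-length human PXR; 0% = DMSO and 100% = reference agonist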
* hit, by the source's call; i = inactive; x = not tested or not shown.

SMILES	SENP6 block	SENP7 block	EBI2 block	AHR act	SENP8 block-1	SENP8 block-2	AHR act confirm	PXR act counter
O=C(N/N=C/c1c[nH]c2ccc(Br)cc12)C1CC1	-7	8	-3	10	15	-3	x	x
Cc1nccc(-c2ccc(-n3cnc4ccccc43)cc2)n1	14	-9	5	83*	-18	-14	63*	x
COc1cc(NC(=O)c2cc(CC(C)C)on2)c(OC)cc1Cl	-4	19	8	91*	-9	-6	86*	15*
CC(=O)Nc1nc(C)nc(-c2ccccc2OC(C)=O)n1	1	10	-14	6	0	3	x	x
COc1ccc(CCNC(=O)c2cnc3scc(C)n3c2=O)cc1OC	-7	1	-10	105*	-397	-3	94*	40*
COc1ccc(CC(=O)N2CCN=C2SCc2cccc([N+](=O)[O-])c2)cc1	2	-4	5	-2	15	1	x	x
COc1cc(NC(=O)C2Cc3ccccc3CN2S(C)(=O)=O)cc(OC)c1 (stereo unspecified)	1	2	-1	1	10	-7	x	x
COc1cc(/C=N/NS(=O)(=O)c2ccc(C)c([N+](=O)[O-])c2)ccc1O	12	3	-1	4	11	4	x	x
CCCc1ccc(-c2c(C)sc(N)c2C#N)cc1	13	-5	6	97*	-9	0	104*	13*
COc1cccc(/C=N/NC(=O)c2cc3c(OC)ccc(OC)c3[nH]2)c1O	1	7	1	84*	-54	3	21	10
Cc1ccc(S(=O)(=O)NC(=O)C2(C)CCN2C(=O)c2cccc(F)c2)cc1 (stereo unspecified)	x	x	-6	x	15	x	x	x
OCCSc1nc(-c2ccccc2)nc2ccc(F)cc12	3	6	-7	102*	4	-9	95*	24*
CCOC(=O)CCCCCC(=O)Nc1ccc2c(c1)C(=O)N([C@@H](C)CO)C[C@@H](C)[C@H](CN(C)C(=O)c1ccncc1)OCCCC[C@H](C)O2	x	x	-2	x	4	x	x	x
Oc1c(C(c2ccccc2)N2CCc3ccccc3C2)sc2ncnn12 (stereo unspecified)	-10	-6	1	89*	16	3	86*	40*
CSc1ncc(C(=O)Nc2ccc(Cl)cc2)c(C)n1	-3	-4	-9	94*	6	0	100*	x
O=NN(C(=O)NCc1cccnc1)C1CCCCC1	x	x	2	x	-3	x	x	x
CCC(C)Sc1nnc(CSc2nc3nc(C)cc(C)n3n2)o1 (stereo unspecified)	0	3	-7	1	3	-4	x	x
C=CCn1c(=N)n(CC(=O)c2ccc(Br)cc2)c2ccccc21	-29	-5	10	86*	10	-7	96*	31*
Cc1ccc(SCC(=O)NNC(=O)c2cncc(Br)c2)cc1	-4	4	-1	4	2	4	x	x
CCCCNc1c(-c2ccc(OC)c(SC3CCCCC3)c2)nc2cnccn12	-2	-1	15	94*	-498	-12	58*	169*
Cc1nc(C(F)(F)F)ccc1C(=O)Nc1ccccc1F	-4	0	-2	-6	14	2	x	x
O=C(Nc1cccnc1)Nc1ccc2c(c1)OCO2	33	18	-5	85*	18	5	91*	16*
CCc1cc(/C(Cc2ccc3ccccc3n2)=N\O)c(O)cc1O	14	0	11	88*	9	0	55*	x
O=C(COC(=O)c1ncc(Cl)c(Cl)c1Cl)NC1CCCCCC1	-7	-16	-1	10	-2	-5	x	x
c1csc(-c2nc3c4ccccc4c4ccccc4c3[nH]2)c1	-22	-6	37	112*	-283	-7	96*	25*
SMILES	SENP6 block	SENP7 block	EBI2 block	AHR act	SENP8 block-1	SENP8 block-2	AHR act confirm	PXR act counter
CCC(=O)c1c(NCCc2ccccc2)cc(C)oc1=O	11	0	1	11	13	3	x	x
O=C(CN1CCCCC1)Nc1c2c(nc3ccccc13)N(c1ccccc1)CC2	5	0	-26	132*	-388	-1	107*	38*
COc1ccc(C(=O)CSc2ccc3nnc(-c4cccnc4)n3n2)cc1	-92	-10	8	83*	-104	-9	74*	11*
CCCCCCSc1ccc(-c2nc3cc(C)ccn3c2NC2CCCCC2)cc1	2	2	14	-1	i	-6	x	x
Cc1csc(NC(=O)CSc2ccc3nnc(-c4ccncc4)n3n2)n1	-34	-6	-13	92*	-9	-9	65*	x
CN(C)S(=O)(=O)c1cc(NC(=O)CN2CCN(c3ccccc3F)CC2)ccc1Cl	5	16	3	0	4	2	x	x
CN(C)c1cc(O)c(C(=S)Nc2ccccc2)c(N(C)C)c1	0	-4	11	125*	15	-9	102*	115*
CCCCC[C@H](C)N1C[C@H](COCc2ccccc2)Oc2cc(N3CCC[C@H]3CO)ccc2S1(=O)=O	x	x	17	x	2	x	x	x
OC(c1ccccc1)c1nc(-c2ccc(F)c(Cl)c2)cs1 (stereo unspecified)	x	x	7	x	20	x	x	x
CCc1nnc(NC(=O)/C=C/c2ccco2)s1	2	1	4	93*	-61	1	59*	58*
Cc1ccc(S(=O)(=O)CCC(O)c2ccc(Cl)cc2)cc1 (stereo unspecified)	0	7	-5	1	10	-2	x	x
CC(C)C1Cc2[nH]c(=S)[nH]c(=O)c2C(c2ccc(Cl)cc2)O1 (stereo unspecified)	x	x	-7	x	21	x	x	x
COc1ccc(OC)c(Nc2nc(NCCO)c3ccccc3n2)c1	13	9	5	88*	-37	11	85*	35*
Cn1c(=O)c([N+](=O)[O-])c(NCCCn2ccnc2)c2ccccc21	-18	15	-16	80*	14	-1	110*	27*
CC(/C=C/c1ccccc1)=N\Nc1nc(-c2ccccc2)cs1	5	17	10	1	-38	-3	x	x
CNC(=O)c1ccc(-c2nc(-c3ccccc3)cs2)cc1	2	4	0	-1	-243	-3	x	x
CCN1CCN(c2ncnc3sc4c(c23)CCC(C)C4)CC1 (stereo unspecified)	-20	-6	7	2	11	-7	x	x
